Laboratory results reported in PubChem BioAssay AID1159580 (chemical genetic matrix, 2015).
About 2,000 (36%) of roughly 5,500 compounds were called active. About 18% were inconclusive and are not listed. Cut-off read from the data, not from the text of the source: active = normalized growth mostly below about 0.91 (no sharp cut-off); inconclusive = no clear call, values can overlap the other calls; inactive = mostly above about 0.92. Some of the results follow.

Experiment: chemical genetic growth profiling, strain panel (AID 1159580);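 note: tested at 20 µM; growth read once vehicle control cultures reached saturation at 30 °C; 1 = growth at the plate median or of vehicle wells; lower values mean less growth of the strain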
Details: growth OD

Measured: normalized growth

CC1CCC2(OC1)OC1CC3C4CC[C@H]5C[C@@H](O)CC[C@]5(C)C4CC(=O)[C@]3(C)C1C2C (some centres not stated)
inactive: S. cerevisiae deletion strains, locus YJR075W, strain HOC1, hits give low values 1.01 | S. cerevisiae deletion strains, locus YKL009W, strain mrt4, hits give low values 0.965 | S. cerevisiae deletion strains, locus YKL068W, hits give low values 0.992 | S. cerevisiae deletion strains, locus YKL085W, strain MDH1 (second series), hits give low values 0.989 | S. cerevisiae deletion strains, locus YKL085W, strain MDH1, hits give low values 0.989 | S. cerevisiae deletion strains, locus YKL160W, strain elf1, hits give low values 1.01 | S. cerevisiae deletion strains, locus YKL190W, strain CNB1, hits give low values 1.01 | S. cerevisiae deletion strains, locus YKR001C, strain vps1, hits give low values 0.98 | S. cerevisiae deletion strains, locus YKR026C, strain gcn3, hits give low values 1.02 | S. cerevisiae deletion strains, locus YKR091W, strain srl3, hits give low values 1.01 | S. cerevisiae deletion strains, locus YLL001W, strain dnm1, hits give low values 0.987 | S. cerevisiae deletion strains, locus YLL026W, hits give low values 1.01 | S. cerevisiae deletion strains, locus YLL041C, strain sdh2, hits give low values 1 | S. cerevisiae deletion strains, locus YLR027C, strain aat2, hits give low values 1 | S. cerevisiae deletion strains, locus YLR039C, strain RIC1, hits give low values 0.972 | S. cerevisiae deletion strains, locus YLR058C, strain SHM2, hits give low values 1.01 | S. cerevisiae deletion strains, locus YLR102C, strain apc9, hits give low values 0.982 | S. cerevisiae deletion strains, locus YLR113W, strain HOG1, hits give low values 0.97 | S. cerevisiae deletion strains, locus YLR221C, strain rsa3, hits give low values 0.994 | S. cerevisiae deletion strains, locus YLR258W, strain gsy2, hits give low values 0.995 | S. cerevisiae deletion strains, locus YLR262C, strain YPT6 (second series), hits give low values 0.97 | S. cerevisiae deletion strains, locus YLR262C, strain YPT6, hits give low values 0.993 | S. cerevisiae deletion strains, locus YLR268W, strain sec22, hits give low values 0.952 | S. cerevisiae deletion strains, locus YLR320W, strain mms22, hits give low values 0.975 | S. cerevisiae deletion strains, locus YLR330W, strain CHS5, hits give low values 1.02 | S. cerevisiae deletion strains, locus YLR342W, strain FKS1 (second series), hits give low values 1.06 | S. cerevisiae deletion strains, locus YLR342W, strain FKS1, hits give low values 1 | S. cerevisiae deletion strains, locus YLR357W, strain rsc2, hits give low values 0.992 | S. cerevisiae deletion strains, locus YLR370C, strain arc18, hits give low values 1.02 | S. cerevisiae deletion strains, locus YLR371W, strain rom2, hits give low values 0.976 | S. cerevisiae deletion strains, locus YLR384C, strain iki3, hits give low values 1.02 | S. cerevisiae deletion strains, locus YLR418C, strain cdc73, hits give low values 0.934 | S. cerevisiae deletion strains, locus YML016C, strain PPZ1, hits give low values 1.01 | S. cerevisiae deletion strains, locus YML032C, strain rad52, hits give low values 0.965 | S. cerevisiae deletion strains, locus YML120C, strain ndi1, hits give low values 1 | S. cerevisiae deletion strains, locus YML124C, strain tub3, hits give low values 0.981 | S. cerevisiae deletion strains, locus YMR058W, strain fet3, hits give low values 1.03 | S. cerevisiae deletion strains, locus YMR078C, strain ctf18, hits give low values 1.01 | S. cerevisiae deletion strains, locus YMR125W, strain sto1, hits give low values 1.04 | S. cerevisiae deletion strains, locus YMR129W, hits give low values 1.03 | S. cerevisiae deletion strains, locus YMR205C, strain PFK2, hits give low values 1 | S. cerevisiae deletion strains, locus YMR223W, strain ubp8, hits give low values 0.999 | S. cerevisiae deletion strains, locus YMR231W, strain pep5, hits give low values 1.02 | S. cerevisiae deletion strains, locus YMR263W, strain SAP30, hits give low values 1.01 | S. cerevisiae deletion strains, locus YMR307W, strain GAS1, hits give low values 1.01 | S. cerevisiae deletion strains, locus YNL067W, strain RPL9B, hits give low values 0.991 | S. cerevisiae deletion strains, locus YNL071W, strain lat1, hits give low values 1.02 | S. cerevisiae deletion strains, locus YNL128W, strain TEP1, hits give low values 1.01 | S. cerevisiae deletion strains, locus YNL153C, strain GIM3, hits give low values 0.992 | S. cerevisiae deletion strains, locus YNL183C, strain NPR1, hits give low values 0.943 | S. cerevisiae deletion strains, locus YNL209W, strain ssb2, hits give low values 1.01 | S. cerevisiae deletion strains, locus YNL233W, strain BNI4, hits give low values 0.998 | S. cerevisiae deletion strains, locus YNL248C, strain rpa49, hits give low values 1.02 | S. cerevisiae deletion strains, locus YNL250W, strain rad50, hits give low values 0.98 | S. cerevisiae deletion strains, locus YNL271C, strain bni1, hits give low values 0.979 | S. cerevisiae deletion strains, locus YNL298W, strain CLA4, hits give low values 0.983 | S. cerevisiae deletion strains, locus YNL307C, strain MCK1, hits give low values 0.982 | S. cerevisiae deletion strains, locus YNL322C, strain KRE1 (second series), hits give low values 1.01 | S. cerevisiae deletion strains, locus YNL322C, strain KRE1, hits give low values 1.01 | S. cerevisiae deletion strains, locus YNR049C, strain mso1, hits give low values 1 | S. cerevisiae deletion strains, locus YNR052C, strain pop2, hits give low values 0.982 | S. cerevisiae deletion strains, locus YOL006C, strain TOP1, hits give low values 1.01 | S. cerevisiae deletion strains, locus YOL012C, strain htz1 0.834 | S. cerevisiae deletion strains, locus YOL147C, strain pex11, hits give low values 0.993 | S. cerevisiae deletion strains, locus YOR001W, strain rrp6, hits give low values 0.983 | S. cerevisiae deletion strains, locus YOR061W, strain CKA2, hits give low values 1.01 | S. cerevisiae deletion strains, locus YOR069W, strain VPS5, hits give low values 1.01 | S. cerevisiae deletion strains, locus YOR070C, strain gyp1, hits give low values 1.01 | S. cerevisiae deletion strains, locus YOR080W, strain dia2, hits give low values 1.04 | S. cerevisiae deletion strains, locus YOR083W, strain WHI5, hits give low values 0.957 | S. cerevisiae deletion strains, locus YOR106W, strain vam3, hits give low values 1.02 | S. cerevisiae deletion strains, locus YOR136W, strain idh2, hits give low values 0.995 | S. cerevisiae deletion strains, locus YOR144C, strain elg1, hits give low values 0.989 | S. cerevisiae deletion strains, locus YOR184W, strain ser1, hits give low values 0.96 | S. cerevisiae deletion strains, locus YOR231W, strain MKK1, hits give low values 0.963 | S. cerevisiae deletion strains, locus YOR265W, strain rbl2, hits give low values 1.01 | S. cerevisiae deletion strains, locus YOR270C, strain vph1, hits give low values 1.02 | S. cerevisiae deletion strains, locus YOR290C, strain snf2, hits give low values 1.03 | S. cerevisiae deletion strains, locus YOR316C, strain cot1, hits give low values 0.991 | S. cerevisiae deletion strains, locus YPL051W, strain arl3, hits give low values 1.02 | S. cerevisiae deletion strains, locus YPL055C, strain LGE1, hits give low values 1.02 | S. cerevisiae deletion strains, locus YPL078C, strain atp4, hits give low values 1.06 | S. cerevisiae deletion strains, locus YPL106C, strain sse1, hits give low values 1.02 | S. cerevisiae deletion strains, locus YPL240C, strain hsp82, hits give low values 1.01 | S. cerevisiae deletion strains, locus YPL241C, strain CIN2, hits give low values 1.01 | S. cerevisiae deletion strains, locus YPL256C, strain CLN2, hits give low values 0.963 | S. cerevisiae deletion strains, locus YPR119W, strain clb2, hits give low values 0.989 | S. cerevisiae deletion strains, locus YPR141C, strain kar3, hits give low values 0.986 | S. cerevisiae deletion strains, locus YPR163C, strain tif3, hits give low values 0.98 | S. cerevisiae deletion strains, locus YPR167C, strain met16, hits give low values 0.99 | S. cerevisiae deletion strains, strain wtn01, hits give low values 0.96 | S. cerevisiae strains, strain wild type, hits give low values 1.01
